Screening results (PubChem)
Most compounds without a hit are left out; they make up all but 20% or so of the library.
Shiga inhibitor: inhibitors of Shiga toxin in Vero cells; AID 2315; inhibition, % at 38.7 µM; Vero cells, Shiga toxin protein synthesis inhibition reporter; 290,000 compounds, 9.2% hits; in the data active means inhibition mostly above about 28%, no sharp cut-off; inactive means mostly below about 43%
Pf growth 96h: P. falciparum growth inhibition at 96 hour, primary screen for plastid delayed-death inhibitors. P. falciparum luciferase reporter growth, 96 h. Potency, µM (top dose mostly 28.7 µM), usual class: inhibitors. 320,000 compounds, 6.9% hits
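Cell-based qHTS: luciferase-tagged P. falciparum in erythrocytes (2% hematocrit, 0.05% parasitemia final) incubated with compounds for 96 hours, 37 C, 5% CO2; luciferase detection reagent then added and luminescence measured.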
Pf growth 48h: inhibits P. falciparum growth in the first generation, 48 h | Potency, µM (highest dose often 28.7 µM), actives largely listed as inhibitors | P. falciparum luciferase growth in erythrocytes, 48 h | AID 504832 | 310,000 compounds, 5.9% hits
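Luciferase-expressing P. falciparum in infected erythrocytes (2% hematocrit, 0.1% parasitemia final) in RPMI 1640/0.5% Albumax were exposed to compound for 48 hours at 37 C, 5% CO2; growth read as luminescence.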
Cycloheximide cs: affects cycloheximide protein synthesis inhibition readout, counter-screen. cell reporter, cycloheximide protein synthesis inhibition counterscreen. max response, %. 300,000 compounds, 12% hits. AID 2314; in the data active means max response mostly above about 13%, no sharp cut-off; inactive means mostly below about 14%; further: read at 38.3 µM for the half of the compounds with a filed dose
HCMV antiviral: blocks human cytomegalovirus replication. activity change, negative = inhibition, % at 57.5 µM. HFF cells, HCMV-luciferase reporter, 72 h; hits give low values. 410,000 compounds, 4.5% hits; in the data active means activity change below about -60%; inconclusive means no clear call, values can overlap the other calls; inactive means above about -39%
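Human foreskin fibroblasts infected with luciferase-reporter HCMV at MOI 1 PFU/cell, compounds at two doses. Luciferase measured 72 h post infection; normalized to buffer-only basal and Salinomycin (10uM) controls.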
A number is an active result; [ ] = remark or other dose. Unless noted, the call rests on the fitted dose curve; in most records, active means well fitted inhibition curve with a large enough effect; inconclusive means small, poorly fitted or top-dose-only effect, or another doubt; inactive means no such curve, though single readings can be large or run the other way.

CCOC(=O)CN(C(=O)CSc1nnc2c(n1)[nH]c1c(C)cc(C)cc12)c1ccccc1 was read as Shiga inhibitor inactive, Pf growth 96h inconclusive, Cycloheximide cs inactive and HCMV antiviral inactive.
CNC(=S)NNC(=O)c1cccc(N(C)C)c1 was read as Shiga inhibitor inactive, Pf growth 96h inactive, Pf growth 48h inactive, Cycloheximide cs inactive and HCMV antiviral inactive.
COc1cccc(C2C(C(=O)Nc3cccnc3)=C(C)Nc3nnnn32)c1OC (configuration not stated) was read as Shiga inhibitor inactive, Pf growth 96h inactive, Pf growth 48h inconclusive, Cycloheximide cs inactive and HCMV antiviral -69.
`CCN(c1ccccc1)S(=O)(=O)c1ccc2[nH]cc(C(=O)NCCOC)c(=O)c2c1` gave Shiga inhibitor inactive, Pf growth 96h inactive, Pf growth 48h inconclusive, Cycloheximide cs inactive and HCMV antiviral inactive.
Screening NS(=O)(=O)c1ccc2ccccc2c1 returned Shiga inhibitor inactive, Pf growth 96h inactive, Pf growth 48h inactive, Cycloheximide cs inactive and HCMV antiviral inactive.
`O=C(CN1C(=O)S/C(=C\c2ccc(F)cc2)C1=O)Nc1cccc(S(=O)(=O)NCc2ccco2)c1` gave Shiga inhibitor 138, Pf growth 96h inconclusive, Pf growth 48h inconclusive, Cycloheximide cs 67 and HCMV antiviral -98.
COc1ccc(CNC(=O)C2CCN(S(=O)(=O)c3ccc4nc5c(c(C(=O)O)c4c3)CCCC5)CC2)cc1 was read as HCMV antiviral inactive.
For CCN1CCN(c2ccc(NC(=O)CCc3c(C)nc4c(-c5ccc(F)cc5)c(C)nn4c3C)cc2)CC1 the results were Shiga inhibitor inactive, Pf growth 96h inconclusive, Pf growth 48h inconclusive, Cycloheximide cs inactive and HCMV antiviral -60.2.
Screening COc1ccc(N2C(N)=NC(N)=NC2(C)C)cc1 returned Shiga inhibitor inactive, Pf growth 96h inconclusive, Pf growth 48h 0.033µM, Cycloheximide cs inactive and HCMV antiviral inconclusive.
`COc1ccc(CCNC(=O)CCc2c(C)nc3cc(-c4ccccc4)nn3c2C)cc1OC` gave HCMV antiviral inactive.
For CCC(=O)NC(c1ccc([N+](=O)[O-])cc1)c1c(O)ccc2ccccc12 (configuration not stated) the results were Shiga inhibitor inactive, Pf growth 96h inconclusive, Pf growth 48h 4.1µM, Cycloheximide cs inactive and HCMV antiviral inactive.
CCN1C(=O)[C@@H]2[C@@H]3CN(S(=O)(=O)c4ccc(C)cc4)[C@@H](c4ccccc4F)[C@@H]3C(=O)C[C@@H]2C1=O was read as HCMV antiviral inactive.
Screening CC(C)CCNC(=O)c1nnc(Cc2ccc(Cl)cc2)o1 returned Shiga inhibitor inactive, Pf growth 96h 8.3µM, Cycloheximide cs inactive and HCMV antiviral inactive.
For Cc1ccc(C)c(C(=O)c2c(N)c(-c3nc(-c4ccc5c(c4)OCO5)cs3)c3ccccn23)c1 the results were HCMV antiviral inactive.
CN(C)C(C)(C)C#CCC(c1ccccc1)c1ccccc1 was read as Shiga inhibitor inactive, Pf growth 96h inconclusive, Pf growth 48h 9.3µM, Cycloheximide cs inactive and HCMV antiviral inconclusive.
`CCCC/C(C)=N/NC(=O)C(=O)NCCc1ccccc1` gave Shiga inhibitor inactive, Pf growth 96h inactive, Pf growth 48h inactive, Cycloheximide cs inactive and HCMV antiviral inactive.
CN(Cc1nc(CCc2ccccc2)no1)Cc1cccs1 was read as Shiga inhibitor inactive, Pf growth 96h inconclusive, Pf growth 48h inactive, Cycloheximide cs 15.7 and HCMV antiviral inactive.
COc1ccc(OC)c(-n2cnc3cc(C(=O)NC4CCCCCC4)ccc32)c1 was read as HCMV antiviral inactive.
`Cc1c(NC(=O)C2CCCCC2)cc(C(=O)N2CCOCC2)cc1[N+](=O)[O-]` gave Shiga inhibitor inactive, Pf growth 96h inconclusive, Pf growth 48h inactive, Cycloheximide cs inactive and HCMV antiviral inconclusive.
O=C(Nc1ccnn1C1CCN(Cc2cc3ccccc3[nH]2)CC1)C1CCOC1 (configuration not stated) was read as Shiga inhibitor inactive, Pf growth 96h 5.2µM, Pf growth 48h inactive, Cycloheximide cs inactive and HCMV antiviral inconclusive.
Screening C=CCCN(Cc1ccccc1)S(=O)(=O)c1cc(Br)ccc1Br returned Pf growth 96h inactive, Pf growth 48h 13µM and HCMV antiviral inactive.
Screening Cc1nn(C)c(C)c1NS(=O)(=O)c1ccc(N2CCCC2=O)cc1 returned Shiga inhibitor inactive, Pf growth 96h inconclusive, Pf growth 48h inactive, Cycloheximide cs inactive and HCMV antiviral -62.
`O=C(NCc1ccc(Cl)cc1)c1cc2c(s1)-c1ccccc1SC2` gave HCMV antiviral inactive.
Screening CCc1ccc(-c2nc3cc(NC(=O)c4cc5ccccc5cc4OC)ccc3o2)cc1 returned HCMV antiviral inactive.
Screening CCc1cc2c(=O)c(-c3ccc4c(c3)OCCO4)coc2c(CN2CCCCC2C)c1O (configuration not stated) returned Shiga inhibitor inactive, Pf growth 96h inactive, Pf growth 48h 2.08µM, Cycloheximide cs inactive and HCMV antiviral -61.5.
For CN(C)c1ccc(-c2nnn(CC(=O)N3c4ccccc4CCc4ccccc43)n2)cc1 the results were Shiga inhibitor inactive, Pf growth 96h inactive, Pf growth 48h 2.08µM, Cycloheximide cs inactive and HCMV antiviral inactive.
Screening Cc1ccc2[nH]c(=O)c(CN(Cc3cccnc3)C(=O)c3ccncc3)cc2c1 returned Shiga inhibitor inactive, Pf growth 96h inactive[5.75 µM], Pf growth 48h inactive, Cycloheximide cs inactive and HCMV antiviral inactive.
Screening Nc1nc(-c2ccc3c(c2)OCCO3)c(CC(=O)O)s1 returned Shiga inhibitor inactive, Pf growth 96h inactive, Pf growth 48h inactive, Cycloheximide cs inactive and HCMV antiviral inactive.
Screening Cc1ccc(C)c(SCC(=O)OCC(=O)N2CC(C)OC(C)C2)c1 (configuration not stated) returned Shiga inhibitor inactive, Pf growth 96h inactive, Pf growth 48h inactive, Cycloheximide cs inactive and HCMV antiviral inactive.
O=C(Nc1ccc(NC(=O)c2ccncc2)cc1)c1ccncc1 was read as Shiga inhibitor inactive, Pf growth 96h inactive, Pf growth 48h inactive, Cycloheximide cs inactive and HCMV antiviral inactive.
`Cn1c(CNC(=O)CNC(=O)c2ccc(C(C)(C)C)cc2)cc(=O)n(C)c1=O` gave Shiga inhibitor inactive, Pf growth 96h inactive, Pf growth 48h inactive, Cycloheximide cs inactive and HCMV antiviral inactive.
O=C(Nc1ccc(Br)cc1)c1cnc[nH]1 was read as Shiga inhibitor 64, Pf growth 96h inconclusive, Cycloheximide cs 39 and HCMV antiviral inactive.
`O=C(NCc1ccc(Cl)cc1)N1CCc2ccccc2C1` gave Shiga inhibitor inactive, Pf growth 96h inactive, Pf growth 48h inactive, Cycloheximide cs 29 and HCMV antiviral inactive.
For Cc1ccc(-n2ncc3c(N4CCCC4)ncnc32)c(C)c1 the results were Shiga inhibitor inactive, Pf growth 96h inconclusive, Pf growth 48h inactive, Cycloheximide cs inactive and HCMV antiviral inactive.
For Cc1nn2cc(-c3ccc(OC(C)C)cc3)nc2s1 the results were HCMV antiviral inactive.
For CC1(C)CC[C@]2(C(=O)n3ccnc3)CC[C@]3(C)[C@H](C(=O)C=C4[C@@]5(C)C=C(C#N)C(=O)C(C)(C)[C@@H]5CC[C@]43C)[C@@H]2C1 the results were HCMV antiviral -100.5.
Screening CC[C@H](C)[C@H](N)C(=O)N[C@@H](CCCNC(=N)N)C(=O)N[C@@H](CCC(N)=O)C(=O)NCC(=O)N1CCC[C@H]1C(=O)N[C@@H](CCCCN)C(=O)N[C@@H](CCC(=O)O)C(=O)N1CCC[C@H]1C(=O)N[C@@H](Cc1ccccc1)C(=O)N[C@@H](CCCNC(=N)N)C(=O)N[C@@H](CC(=O)O)C(=O)N[C@@H](Cc1ccc(O)cc1)C(=O)N[C@H](C(=O)N[C@@H](CC(=O)O)C(=O)N[C@@H](CCCNC(=N)N)C(=O)N[C@@H](Cc1ccccc1)C(=O)N[C@@H](Cc1ccc(O)cc1)C(=O)N[C@@H](CCCCN)C(=O)N[C@H](C(=O)N[C@@H](CC(C)C)C(=O)O)[C@@H](C)O)C(C)C returned Shiga inhibitor inactive and Cycloheximide cs inactive.
For O=C(NCCN1CCN(c2ccccc2)CC1)C1CCN(S(=O)(=O)c2cccc3nsnc23)CC1 the results were Shiga inhibitor inactive, Pf growth 96h inactive, Pf growth 48h inactive, Cycloheximide cs inactive and HCMV antiviral inactive.
